KinaseGlo FLuc = Kinase-Glo luciferase inhibition (counter-screen). Q27757. Kinase-Glo luciferase, ATP luminescence, 8 min. Potency, µM (highest dose often 38.3 µM), usual class: inhibitors. 0.28% of 200,000 active; also: nearly all actives have a fitted effect of over 60% in size
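Substrate mix (final 50 mM imidazole pH 7.2, 50 mM KCl, 7 mM MgCl2, 10 uM ATP, 0.01% Tween 20, 0.05% BSA) plus pin-tool compound, then Kinase-Glo detection mix; 8 min ambient, luminescence read.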
FLuc modulator = inhibits or activates purified firefly luciferase, miR-21 counter-screen. 6.9% of 360,000 active. Potency, µM (top dose mostly 57.5 µM), most hits filed as inhibitors. AID 588342. purified FLuc, Km substrates, luminescence inhibition; also: nearly all actives have a fitted effect of over 55% in size
Target sequence (P08659 whole entry, looked up): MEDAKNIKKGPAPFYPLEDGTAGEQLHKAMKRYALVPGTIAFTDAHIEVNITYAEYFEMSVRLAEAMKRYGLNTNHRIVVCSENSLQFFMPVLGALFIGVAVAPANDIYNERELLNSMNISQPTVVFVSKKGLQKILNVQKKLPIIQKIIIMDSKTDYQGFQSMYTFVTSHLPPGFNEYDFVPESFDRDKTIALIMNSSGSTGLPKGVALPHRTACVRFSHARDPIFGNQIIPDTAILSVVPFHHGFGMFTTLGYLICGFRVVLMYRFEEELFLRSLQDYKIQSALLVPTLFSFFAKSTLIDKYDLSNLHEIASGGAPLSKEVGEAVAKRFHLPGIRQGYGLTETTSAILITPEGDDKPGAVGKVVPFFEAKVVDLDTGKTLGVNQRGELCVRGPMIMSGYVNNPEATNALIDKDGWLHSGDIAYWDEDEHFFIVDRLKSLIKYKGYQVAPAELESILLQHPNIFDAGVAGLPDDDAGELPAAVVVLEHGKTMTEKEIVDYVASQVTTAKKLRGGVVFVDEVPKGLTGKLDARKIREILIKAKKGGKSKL
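Biochemical qHTS of compounds, final roughly 60 µM downward over six points, against 10 nM purified firefly luciferase using Km concentrations of substrates (10 uM D-luciferin, 10 uM ATP) in Tris acetate pH 7.5 buffer; luminescence output.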
SMN2 splice up = enhancers of SMN2 splice variant expression; Potency, µM (doses to about 46.1 µM), usual class: activators; HEK293 SMN2-luciferase splicing reporter, luminescence, 30-36 h; 2.8% of 210,000 active; also: nearly all actives have a fitted effect of over 55% in size
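HEK293 cells carry an SMN2 […]–luciferase reporter in which exon 7 inclusion puts luciferase in frame. Cells were plated 10-12 h before compound addition, then incubated 30-36 h at 37C. ONE-Glo luminescence was read; sodium butyrate at 4.5 mM final served as control.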
ELG1 genotox = genotoxicity induction in ELG1-luciferase HEK293T cells; Potency, µM (doses to about 46 µM), usual class: activators; 1.3% of 330,000 active; HEK293T ELG1-luciferase reporter, luminescence, 16 h; AID 504466; also: nearly all actives have a fitted effect of over 60% in size
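16 hr compound incubation (37 °C, 5% CO2) of HEK293T cells carrying luciferase-tagged ELG1; luciferase then measured by ONE-Glo luminescence after 30 min at RT.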
Rab9 promoter act = activates the Rab9 promoter | Huh7 Rab9 promoter-luciferase reporter, luminescence, 24 h | Potency, µM (doses to about 9.22 µM), usual class: activators | 2.8% of 320,000 active | AID 485297; also: nearly all actives have a fitted effect of over 60% in size
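Using Huh7 cells stably transfected with Rab9 promoter–luciferase, compounds were incubated 24 h at 37 °C, 5% CO2; luciferase luminescence was read 10 min after reagent addition.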
NPC1 promoter act = NPC1 promoter activation; Huh7 NPC1 promoter luciferase reporter, 24 h; Potency, µM (doses to about 9.22 µM), hits mostly activators; 2.4% of 320,000 active; AID 485313; also: nearly all actives have a fitted effect of over 60% in size
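Luciferase expression driven by the NPC1 promoter was measured in stably transfected Huh7 cells after a 24 h compound incubation, using a luciferase reagent and a luminescence read.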
Of the large screens only hits and unclear results are named; the others gave an inactive call; ! = a repeat was not active. Shown are actives, neighbours in structure and some others; about 7.5% of the full set was active somewhere. Calls follow the shape of the dose curve; as a rule, active = well fitted curve in the direction sought with a large enough effect; inconclusive = small, poorly fitted or top-dose-only effect, or another doubt; inactive = no such curve, though single readings can be large; an effect the other way counts as inactive or inconclusive.

Oc1ccccc1/C=N/N1CCN(c2ccccn2)CC1	FLuc modulator 13µM, ELG1 genotox inconclusive, Rab9 promoter act 2.8µM, NPC1 promoter act inconclusive (no result: KinaseGlo FLuc, SMN2 splice up)
Cn1c(=NC(=O)c2ccco2)sc2ccccc21	KinaseGlo FLuc inconclusive, FLuc modulator 2.7µM, SMN2 splice up 4.5µM, ELG1 genotox 4.1µM, Rab9 promoter act inconclusive, NPC1 promoter act inconclusive
CN(C)c1ccc(-c2nnc(SCC3CCCO3)n2C)cc1 (stereo not given)	FLuc modulator inconclusive, ELG1 genotox inconclusive, Rab9 promoter act 3.2µM, NPC1 promoter act inconclusive (no result: SMN2 splice up)
C[C@@]12CCC(OC(=O)c3ccccc3)CC1CCc1ccccc12 (stereo not given in full)	none (no result: FLuc modulator, ELG1 genotox, Rab9 promoter act, NPC1 promoter act)
CCOC(=O)N1CCC(N2Cc3cccc(C(=O)Nc4ccc(OCC)cc4)c3C2=O)CC1	FLuc modulator 12µM (no result: KinaseGlo FLuc, SMN2 splice up)
CCNC(=O)Cc1ccc(NC(=O)N2CCCCc3ccccc32)cc1	none (no result: KinaseGlo FLuc, SMN2 splice up, ELG1 genotox, Rab9 promoter act, NPC1 promoter act)
c1ccc(CSc2ncn(-c3ccccc3)n2)cc1	FLuc modulator 4.78µM, SMN2 splice up 14.1µM, ELG1 genotox 4.11µM, Rab9 promoter act 2.24µM, NPC1 promoter act 3.16µM
CC(=O)N(/N=C1\Sc2ccccc2C1=O)c1cccc(C)c1	KinaseGlo FLuc inconclusive, FLuc modulator 11µM, SMN2 splice up 5.6µM, ELG1 genotox inconclusive, NPC1 promoter act inconclusive
O=C(O)c1cccc(NC(=O)c2ccc(COc3ccc(Cl)cc3)cc2)c1	FLuc modulator 6µM, Rab9 promoter act 3.2µM, NPC1 promoter act inconclusive (no result: KinaseGlo FLuc, SMN2 splice up)
O=C(CNC(=O)c1ccccc1)c1ccccc1	FLuc modulator 6.7µM, ELG1 genotox inconclusive, Rab9 promoter act 0.45µM, NPC1 promoter act 0.71µM (no result: KinaseGlo FLuc, SMN2 splice up)
Cc1ccnc(NC(=O)CNC(=O)c2ccc3ccccc3c2)c1	FLuc modulator inconclusive, ELG1 genotox 20.6µM (no result: KinaseGlo FLuc, SMN2 splice up)
CCOc1ccccc1NC(=O)CN1C(=O)COc2ccc(S(=O)(=O)NC3CCCC3)cc21	none (no result: KinaseGlo FLuc, SMN2 splice up, ELG1 genotox, Rab9 promoter act, NPC1 promoter act)
COc1ccc2nc(NC(=O)c3cnccn3)sc2c1	FLuc modulator 3µM, SMN2 splice up 4µM, ELG1 genotox inconclusive, Rab9 promoter act 2.2µM, NPC1 promoter act 3.2µM
O=C(CNC(=O)c1ccc(F)cc1)c1ccc(Cl)cc1	FLuc modulator 9.5µM, ELG1 genotox inconclusive, Rab9 promoter act 1.6µM, NPC1 promoter act 4µM (no result: KinaseGlo FLuc, SMN2 splice up)
COc1cc(CNC(=O)c2ccc3nc(Cc4ccccc4)oc3c2)cc(OC)c1OC	none (no result: KinaseGlo FLuc, SMN2 splice up, ELG1 genotox, Rab9 promoter act, NPC1 promoter act)
COc1cc(NC(=O)C2CC2)c(OC)cc1NC(=O)c1ccco1	none (no result: KinaseGlo FLuc, SMN2 splice up)
CCN(c1ccc(C)cc1)S(=O)(=O)c1nnc(NC(=O)c2cccs2)s1	FLuc modulator 13.5µM (no result: KinaseGlo FLuc, SMN2 splice up, ELG1 genotox, Rab9 promoter act, NPC1 promoter act)
O=C(Nc1ccc(NC(=O)C23CC4CC(CC(C4)C2)C3)cn1)c1ccco1	FLuc modulator 6µM, ELG1 genotox 2.3µM, NPC1 promoter act 1µM
Cc1cc(C)c2c(=O)nc(SCc3ccccc3C)n(C3CC3)c2n1	none (no result: KinaseGlo FLuc, SMN2 splice up, ELG1 genotox, Rab9 promoter act, NPC1 promoter act)
CCCCN1C(=O)C(=O)N(CC(=O)N2CCN(c3ccccc3)CC2)C1=O	none (no result: KinaseGlo FLuc, SMN2 splice up)
O=C(CN1C(=O)COc2ccc(S(=O)(=O)Nc3ccccc3)cc21)Nc1cccc(Cl)c1	none (no result: KinaseGlo FLuc, SMN2 splice up, ELG1 genotox, Rab9 promoter act, NPC1 promoter act)
S=C(Nc1ccc(Br)cc1)NC1CCCC1	FLuc modulator 12µM, SMN2 splice up 11µM, Rab9 promoter act inconclusive
COc1ccc2c(c1OC)C(=O)N(c1nccs1)C2	FLuc modulator 15µM, SMN2 splice up 13µM, ELG1 genotox 18µM, Rab9 promoter act inconclusive, NPC1 promoter act inconclusive
O=C(c1cccc([N+](=O)[O-])c1)N1c2nc(-c3ccco3)nn2C2(CCCCC2)[C@@H]2CCCC[C@@H]21	none (no result: KinaseGlo FLuc, SMN2 splice up, ELG1 genotox, Rab9 promoter act, NPC1 promoter act)
O=C1/C(=C/c2ccc(N3CCCC3)cc2)NC(=S)N1C1CC1	FLuc modulator 12µM, Rab9 promoter act inconclusive
O=C(O)c1cccc(-n2cccc2C=C2C(=O)c3ccccc3C2=O)c1	FLuc modulator 12µM (no result: KinaseGlo FLuc, SMN2 splice up)
Cc1cccn2c(=O)cc(COc3ccc(NC(=O)c4cccc(F)c4)cc3)nc12	none (no result: KinaseGlo FLuc, SMN2 splice up, ELG1 genotox, Rab9 promoter act, NPC1 promoter act)
NC(=O)NNC1=Nc2cccc3cccc1c23	none
Cc1cc(C)c2nc(NNC(=O)c3cc(=O)c4ccccc4o3)sc2c1	FLuc modulator 13µM (no result: KinaseGlo FLuc, SMN2 splice up)
O=C(CNC(=O)c1ccc(Br)cc1)c1ccc(Br)cc1	none (no result: KinaseGlo FLuc, SMN2 splice up)
COc1ccc(Cl)cc1Nc1ccc2cc(S(=O)(=O)N3CCCCC3)ccc2n1	none (no result: KinaseGlo FLuc, SMN2 splice up, ELG1 genotox, Rab9 promoter act, NPC1 promoter act)
COc1cc(C(=O)N=c2sc3ccccc3n2C)cc(OC)c1OC	FLuc modulator inconclusive, Rab9 promoter act inconclusive
COc1ccc(C(=O)O/N=C(\N)c2ccc(OC)c(OC)c2)c(OC)c1	FLuc modulator inconclusive, ELG1 genotox inconclusive (no result: KinaseGlo FLuc, SMN2 splice up)
O=[N+]([O-])c1cc(Cl)cc(/C=N/Nc2nc3ccccc3s2)c1O	FLuc modulator inconclusive (no result: SMN2 splice up)
CC1CCCCC1NC(=S)Nc1ccc(SC(F)F)cc1 (stereo not given)	FLuc modulator 21µM, SMN2 splice up inconclusive
